The nature of test [1]: NCI Yeast Anticancer Drug Screen. Data for the rad50 strain (AID 155).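 Also: 0% = growth of vehicle-only cultures of the same strain.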 Particulars: S. cerevisiae rad50 strain growth inhibition; at 50.0 µM; active compounds read high. A digest of the protocol:
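Yeast carrying a defined DNA repair defect were exposed to test compounds, and growth was compared with vehicle-treated controls to give percent inhibition.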

Test [2] can be described thus: NCI Yeast Anticancer Drug Screen. Data for the mec2-1 strain (AID 157). The note with it: S. cerevisiae mec2-1 strain, at 50.0 µM, active compounds read high. A digest of the protocol: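 Compounds were applied to mec2-1 yeast cells. Their growth was then compared with that of vehicle-treated cultures to give growth inhibition.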
A short description of test [3]: NCI Yeast Anticancer Drug Screen. Data for the sgs1 mgt1 strain (AID 161).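 Also: 0% = growth of cultures given vehicle only.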 Particulars: S. cerevisiae sgs1 mgt1 strain, at 50.0 µM, active compounds read high. A digest of the protocol: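 This yeast growth screen uses a strain with defined DNA-repair lesions; compound-treated growth is compared with vehicle-treated growth.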
Test [4] can be described thus: NCI Yeast Anticancer Drug Screen. Data for the cln2 rad14 strain (AID 165).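 Also: 0% = growth equal to vehicle treated cultures.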 The note with it: S. cerevisiae cln2 rad14 strain, at 50.0 µM, active compounds read high. A digest of the protocol:
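Strain: cln2 rad14 yeast, altered in cell cycle control and DNA damage repair. Read-out: growth inhibition vs vehicle.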

The nature of test [5]: NCI Yeast Anticancer Drug Screen. Data for the bub3 strain (AID 167). Particulars: S. cerevisiae bub3 mutant strain, at 50.0 µM, active compounds read high. A digest of the protocol: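 Compounds were applied to a genetically altered yeast strain carrying a cell-cycle control defect. Growth inhibition was scored against vehicle-treated controls.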
A short description of test [6]: NCI Yeast Anticancer Drug Screen. Data for the mlh1 rad18 strain (AID 175). Particulars: S. cerevisiae mlh1 rad18 strain growth inhibition; at 50.0 µM; active compounds read high. A digest of the protocol:
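A repair-deficient yeast strain is exposed to test compound, and growth is scored relative to vehicle-treated controls.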

The structures appear in SMILES notation. The panel holds about 79,000 compounds, 15% with a hit somewhere; the sample as a whole holds those more often. Values without a mark were called inactive. Activity calls are given as the source filed them. Rule as the data show it: active = growth inhibition above about 70%; inactive = the rest.

`CCOC(=O)/C=C/c1ccc([N+](=O)[O-])cc1`: the growth inhibition in test [1] was 23.6%; in test [2], 26.6%; in test [3], 9.15%; in test [4], 2.55%; in test [5], -1.9%; in test [6], -0.05%.
In the case of `COc1ccccc1CC(C)N1CCCC1c1ccccc1` (stereo not given), the growth inhibition in test [1] is -12.1%; in test [2] it was -6.8%; in test [3], -0.9%; in test [4], -41.6%; in test [5], 4.65%; in test [6], 3.4%.
Take `Nc1ccc([N+](=O)[O-])c(C(=O)O)c1`: the growth inhibition in test [1] was -10.2%; in test [2], -26.9%; in test [3] it was -15%; in test [4], 15.9%; in test [5], -15.1%; in test [6], -6.9%.
For `CC1=C(CCC(C)CO)O[C@H]2C[C@H]3[C@@H]4CC[C@H]5C[C@@H](O)CC[C@]5(C)[C@H]4CC(=O)[C@]3(C)[C@@H]12` (stereo not given in full), the growth inhibition was 64.3% in test [1]; 28.6% in test [2]; 84% (active) in test [3]; 38.4% in test [4]; 67.3% in test [5]; 70.8% (active) in test [6].
For the compound `COC1CC(OC2C(C)OC(OC3C(C)OC(OC4C(O)CC(O[C@H]5CC[C@@]6(C)C(=CC[C@]7(O)[C@@H]6C[C@@H](OC(=O)/C=C/c6ccccc6)[C@@]6(C)[C@]7(O)CC[C@@]6(O)C(C)=O)C5)OC4C)CC3OC)CC2OC)OC(C)C1O` (stereo not given in full), the growth inhibition in test [1] was -13.4%; in test [2] it was 7.95%; in test [3], -8.6%; in test [4], 16.2%; in test [5] it was -6.75%; in test [6], -53.8%.
With `CCCCNC(=O)C1CCC(CC2CCCCC2)CC1` (stereo not given), the growth inhibition in test [1] was 22.8%; in test [2] it was 28.7%; in test [3], 12.5%; in test [4], -3.3%; in test [5], 18.4%; in test [6] it was 10.6%.
On to `CC(=O)Nc1ccc2c([N+](=O)[O-])cccc2c1-c1c(NC(C)=O)ccc2c([N+](=O)[O-])cccc12`, for which the growth inhibition is 44.2% in test [1]; 10.8% in test [2]; 35.4% in test [3]; 10.8% in test [4]; 5.55% in test [5]; 30.4% in test [6].
Consider `CCO/C=N\C1=C(C#N)SC2=N/C(=C\c3ccco3)C(=O)N21`, for which the growth inhibition in test [1] is 6.1%; in test [2], -19.2%; in test [3], -7.4%; in test [4], 5.65%; in test [5] it was 0.45%; in test [6], -17.3%.
Take `COC(=O)C(/C(=N\O)C(=O)Nc1cccc(Cl)c1C)c1cnc2ccccc2n1` (stereo not given): the growth inhibition in test [1] was 14.5%; in test [2], -11.1%; in test [3] it was 8.75%; in test [4] it was 23.5%; in test [5], -0.2%; in test [6], 12.5%.
`Cc1c2oc3c(C)ccc(C(=O)NCCc4ccccn4)c3nc-2c(C(=O)NCCc2ccccn2)c(N)c1=O`: the growth inhibition was 5.9% in test [1]; -8.05% in test [2]; 4.05% in test [3]; 4.9% in test [4]; -5.45% in test [5]; -6.9% in test [6].
As to `COc1ccc(C2C(=O)c3ccc(OC)cc3OC2c2cccnc2)cc1` (stereo not given), the growth inhibition in test [1] was 14.9%; in test [2], -8.8%; in test [3] it was 53.7%; in test [4] it was 29.6%; in test [5], 45.8%; in test [6] it was 25.2%.
Regarding `c1ccc(Nc2cc(Nc3ccccc3)ncn2)cc1`, the growth inhibition in test [1] is 4.4%; in test [2] it was -20.5%; in test [3], 3.8%; in test [4], -6.5%; in test [5], -2.2%; in test [6], 2.35%.
For the compound `Cc1cnc2ccccc2c1`, the growth inhibition is -12.2% in test [1]; -2.15% in test [2]; -5.45% in test [3]; 4.35% in test [4]; 0.45% in test [5]; 2.8% in test [6].
With `CCCCOc1n[nH]c(=O)c2ccccc12`, the growth inhibition is -2.4% in test [1]; -13% in test [2]; -3.65% in test [3]; -25.4% in test [4]; -7.9% in test [5]; 8.6% in test [6].
Consider `CN1Cc2ccccc2-c2ccccc2C1`, for which the growth inhibition is 4.35% in test [1]; 1.8% in test [2]; -5.95% in test [3]; -32.8% in test [4]; 4.7% in test [5]; -2% in test [6].
Regarding `CC(C)(C)C(=O)[CH-]C(=O)C(C)(C)C.CC(C)(C)C(=O)[CH-]C(=O)C(C)(C)C.CN(C)c1ccc([O-])cc1.CN(C)c1ccc([O-])cc1.[Ti+4]`, the growth inhibition in test [1] is -20.8%; in test [2], -16.5%; in test [3], -12.2%; in test [4], 12.2%; in test [5], 5.4%; in test [6] it was -11.2%.
Consider `Cc1cc[n+](CC(=O)c2ccc(Br)cc2)cc1`, for which the growth inhibition was 22.8% in test [1]; 12.7% in test [2]; 18.4% in test [3]; 22.9% in test [4]; 4.35% in test [5]; 54.5% in test [6].
As to `CCOC(=O)NC(=O)c1cn(CCN2CCN(c3ncnc4nc[nH]c34)CC2)c(=O)[nH]c1=O`, the growth inhibition in test [1] is 18.9%; in test [2], 16.6%; in test [3], 14.4%; in test [4], 12.7%; in test [5] it was -4.3%; in test [6] it was 23.1%.
As to `CCN(CC)P1(=O)C=C(C)C2C1C1C=C(C)C2P1(=O)N(CC)CC` (stereo not given), the growth inhibition in test [1] is 3.5%; in test [2], -2.45%; in test [3], -5.25%; in test [4], -5.25%; in test [5] it was -34.8%; in test [6] it was -13.2%.
As to `NC(=O)C1C=Cc2ccccc21` (stereo not given), the growth inhibition in test [1] is -6.1%; in test [2], -19.3%; in test [3] it was -18.4%; in test [4], -14.1%; in test [5], -16.8%; in test [6], -35.6%.

(Values after PubChem BioAssay (NCI).)
